{"source": "PubChem BioAssay AID463173", "about": "(ICCB-Longwood Screening Facility, Harvard Medical School, 2010)", "note": "The whole screen tested about 52,000 compounds, of which about 1,700 (3.3%) were called active. No stated cut-off is given here; in the data, active means survival mostly below about 52% (no sharp cut-off); inactive means mostly above about 56%. The entries come from a sample that favours actives as a whole.", "data": [{"tested_on": "Wild type", "test": "S. aureus survival, RN4220 and DeltatarO strains – OD600, teichoic acid synthesis inhibitors, primary screen (AID 463173)", "settings": "S. aureus RN4220 wild type/DeltatarO growth, OD600, 18 h, active compounds read low, screened at 18.75 µg/mL (by protocol)", "values": [{"smiles": "CCn1c(NCc2ccc(OC)c(OC)c2)nc2ccccc21", "survival": "127% (inactive)"}, {"smiles": "CCC1CCCCN1CCCNC(=O)c1[nH]c2ccccc2c1Sc1ccc(Cl)cc1", "note": "(configuration not stated)", "survival": "-1% (active)"}, {"smiles": "Cc1cccc(Cn2nc(C)n3c(cc4cc(C)ccc43)c2=O)c1", "survival": "79% (inactive)"}, {"smiles": "Cc1nc2nc(NCc3ccc(Br)cc3)[nH]n2c(=O)c1Cc1ccccc1", "survival": "63% (inactive)"}, {"smiles": "Cc1ccc(S(=O)(=O)c2c(O)cc(C)c(NS(=O)(=O)c3ccc(Cl)cc3)c2C)cc1", "survival": "105% (inactive)"}, {"smiles": "CCOCCCn1c(SCC(=O)NCCCOC)nc2c(sc3ccccc32)c1=O", "survival": "134% (inactive)"}, {"smiles": "CCOc1ccc(C(=O)Nc2cc(-c3nc4ccccc4s3)ccc2OC)cc1", "survival": "163% (inactive)"}, {"smiles": "CCOC(=O)CSc1nc2cc3c(cc2c(=O)n1CCCCCC(=O)NCc1ccc2c(c1)OCO2)OCO3", "survival": "81% (inactive)"}, {"smiles": "CCn1c(SCC#N)nnc1-c1ccc(S(=O)(=O)N2CCCC2)cc1", "survival": "100% (inactive)"}, {"smiles": "Cc1cc2c(cc1NS(=O)(=O)c1ccc(Br)cc1)n(C)c(=O)c(=O)n2C", "survival": "129% (inactive)"}, {"smiles": "Cc1ccccc1C(=O)Nc1ccc(C(=O)OCc2cc(=O)n3nc(C(C)C)sc3n2)cc1", "survival": "65% (inactive)"}, {"smiles": "CCNC(=O)c1c(NC(=O)c2cc(=O)c3ccc(C)c(C)c3o2)sc2c1CCCC2", "survival": "85% (inactive)"}, {"smiles": "Cc1ccc(-n2c(SCC(=O)O)nc3sc4c(c3c2=O)CCCC4)cc1", "survival": "73% (inactive)"}, {"smiles": "Brc1ccc(-n2nc(-c3ccccc3)c3cnc4cc5c(cc4c32)OCO5)cc1", "survival": "112% (inactive)"}, {"smiles": "Cc1cn(C)c(CC(=O)Nc2cccc(Cl)c2C)c1C(=O)O", "survival": "124% (inactive)"}, {"smiles": "COc1cc(OC)c(OC)cc1CN1CCc2nc(N3CCN(c4ccccc4F)CC3)ncc2C1", "survival": "64% (inactive)"}, {"smiles": "Cc1ccc(-c2cnc(NC(=O)CCC(=O)N3CCCCC3)n2C)cc1", "survival": "110% (inactive)"}, {"smiles": "CCOC(=O)NNC(=O)C1CCC(C)CC1", "note": "(configuration not stated)", "survival": "64% (inactive)"}, {"smiles": "CCOC(=O)c1c(-c2ccccc2)csc1NC(=O)c1nc(SCC)ncc1Cl", "survival": "97% (inactive)"}, {"smiles": "CCCN(C(=O)c1cc2c(s1)-c1ccccc1SC2)c1ccccc1F", "survival": "1% (active)"}, {"smiles": "COc1cccc(NC(=O)C2=C(C)C(=O)OC23CCN(C(C)=O)CC3)c1", "survival": "79% (inactive)"}, {"smiles": "COC(=O)c1ccc(C2Nc3c(C)cccc3-c3cc(C)nn32)cc1", "note": "(configuration not stated)", "survival": "-4% (active)"}, {"smiles": "CCCN1CCN(C(=O)Cn2ncc3c4ccccc4n(Cc4cccc(Cl)c4)c3c2=O)CC1", "survival": "80% (inactive)"}, {"smiles": "COc1ccc(CNC(=O)Cc2c(C)c3cc4c(C)coc4cc3oc2=O)cc1", "survival": "88% (inactive)"}, {"smiles": "Cc1ccc2nc(-c3ccc(O)cc3)c(Nc3ccc(Cl)cc3)n2c1", "survival": "69% (inactive)"}, {"smiles": "CCCCN(C(=O)c1cccs1)c1nnc(-c2cc(OC)cc(OC)c2)s1", "survival": "116% (inactive)"}, {"smiles": "CCOc1ccc(-n2c(SCC(=O)NCc3ccco3)nc3c([nH]c4ccccc43)c2=O)cc1", "survival": "10% (active)"}, {"smiles": "Cc1ccc(C)c(N2CCN(S(=O)(=O)c3cc(C(=O)Nc4cc(Cl)cc(Cl)c4)ccc3F)CC2)c1", "survival": "85% (inactive)"}, {"smiles": "COc1ccc(OC)c2sc(N3CCN(C(=O)C4CC4)CC3)nc12", "survival": "-6% (active)"}, {"smiles": "Cc1ccc(-c2nnc3c4ccccc4c(-c4ccccc4)nn23)cc1", "survival": "123% (inactive)"}, {"smiles": "COc1ccc(CCNCc2ccc3c(c2)n(C)c(=O)n3C)cc1OC", "survival": "111% (inactive)"}, {"smiles": "CCc1ccccc1N(CC)C(=O)c1c(C)oc2ncn(C)c(=O)c12", "survival": "71% (inactive)"}, {"smiles": "COc1cc(NC(=O)C2CCN(c3nc4ccccc4nc3C(F)(F)F)CC2)cc(OC)c1", "survival": "78% (inactive)"}, {"smiles": "O=C(Nc1ccc(F)cc1)c1oc2ccccc2c1NC(=O)C1CCCCC1", "survival": "14% (inactive)"}, {"smiles": "CCCN1C(=O)C(O)(CC(=O)c2ccc(OC)c(OC)c2)c2ccccc21", "note": "(configuration not stated)", "survival": "130% (inactive)"}, {"smiles": "Cc1ccc(Sc2c(C)nn(C(C)(C)C)c2OC(=O)CC(C)C)cc1", "survival": "-8% (active)"}, {"smiles": "Cc1ccc(OCC(=O)OCc2cc(=O)n3nc(C4CCCCC4)sc3n2)cc1C", "survival": "79% (inactive)"}, {"smiles": "CCN(CCCNC(=O)Cn1ncc2c([nH]c3ccc(C)cc32)c1=O)Cc1ccccc1", "survival": "55% (inactive)"}, {"smiles": "CC(C)(C)Sc1ccc(SC#N)s1", "survival": "23% (active)"}, {"smiles": "O=C(Cc1ccccc1)NC1CC(=O)N(c2ccccc2)C1", "note": "(configuration not stated)", "survival": "76% (inactive)"}, {"smiles": "Cc1ccc(N2CCN(S(=O)(=O)c3ccc4oc(=O)c5ncn(C)c5c4c3)CC2)c(C)c1", "survival": "121% (inactive)"}, {"smiles": "CC(C)c1ccc2occ(CC(=O)Nc3ccccc3Cl)c2c1", "survival": "81% (inactive)"}, {"smiles": "Cc1ccc(C)c(N2CCN(C(=O)c3cc(S(=O)(=O)N4CCCCCC4)cn3C)CC2)c1", "survival": "77% (inactive)"}, {"smiles": "CCOC(=O)C1CCCN(c2c(C(=O)c3ccccc3)cnc3ccc(F)cc23)C1", "note": "(configuration not stated)", "survival": "22% (inactive)"}, {"smiles": "CC(C)Cc1ccc(S(=O)(=O)Nc2cc3c(cc2N2CCOCC2)n(C)c(=O)c(=O)n3C)cc1", "survival": "63% (inactive)"}, {"smiles": "COC(=O)c1cc2oc(C)cc2n1Cc1ccccc1Cl", "survival": "-2% (active)"}, {"smiles": "O=C(NC1CCCC1)C(c1ccc(O)cc1)N(C(=O)Cn1nnc(-c2cccs2)n1)C1CCCC1", "note": "(configuration not stated)", "survival": "100% (inactive)"}, {"smiles": "Fc1ccccc1Nc1c2c(nc3ccccc13)CCC2", "survival": "102% (inactive)"}, {"smiles": "CCOC(=O)C1CCN(C(=O)c2cc3sc(C)cc3n2C)CC1", "survival": "89% (inactive)"}, {"smiles": "CCOc1ccc(NC2SC(=O)N(Cc3ccccc3)C2=O)cc1", "note": "(configuration not stated)", "survival": "72% (inactive)"}, {"smiles": "COc1ccc(NCc2cccn2-c2nnc(N3CCCCCC3)s2)cc1", "survival": "78% (inactive)"}, {"smiles": "CCOCCCNC(=O)c1cnc2sc(N3CCCCCC3)nn2c1=O", "survival": "68% (inactive)"}, {"smiles": "CC1(C)OC(c2ccccc2)CC1=O", "note": "(configuration not stated)", "survival": "98% (inactive)"}, {"smiles": "Cn1cnc(S(=O)(=O)N2CCC(C(=O)NCc3ccc(Cl)cc3)CC2)c1", "survival": "95% (inactive)"}, {"smiles": "CCCCOc1ccc(C2=NC(c3ccncc3)=Nc3ccc(OCC)cc3N2)cc1", "survival": "90% (inactive)"}, {"smiles": "CCCC(=O)C1=C(c2ccc(C)cc2)N(C(=O)CCC)n2cnnc2S1", "survival": "134% (inactive)"}, {"smiles": "COc1ccc(-c2cc(C(F)(F)F)nc(SCC(=O)NCc3ccc(Cl)cc3)n2)cc1", "survival": "83% (inactive)"}, {"smiles": "CCOc1cccc(CC(=O)N2CCc3c([nH]c4ccccc34)C2c2ccc(C)cc2)c1OCC", "note": "(configuration not stated)", "survival": "83% (inactive)"}, {"smiles": "COc1cccc(CNC(=O)CCCN2C(=O)CSc3c2c(C)nn3-c2ccccc2)c1", "survival": "89% (inactive)"}, {"smiles": "CCc1ccc2nc(N3CCCC3)c(C#N)cc2c1", "survival": "108% (inactive)"}, {"smiles": "C#CCN1C(=O)C(O)(CC(=O)c2ccc(OC)c(OC)c2)c2cc(Br)ccc21", "note": "(configuration not stated)", "survival": "111% (inactive)"}, {"smiles": "CCc1cccc(NC(=O)Cn2c(=O)n(CCc3ccc(OC)c(OC)c3)c(=O)c3ccccc32)c1", "survival": "124% (inactive)"}, {"smiles": "CCc1ccc(OCCn2c(C3CC(=O)N(Cc4ccc(F)cc4)C3)nc3ccccc32)cc1", "note": "(configuration not stated)", "survival": "-14% (active)"}, {"smiles": "Cc1ccc(-n2ncc3c(NCC(C)C)ncnc32)c(C)c1", "survival": "10% (active)"}, {"smiles": "O=C(NCCc1ccccc1)c1ccc2nc(CCc3ccccc3)oc2c1", "survival": "0% (active)"}, {"smiles": "COc1ccccc1N1CCN(C(=O)c2cnn(-c3ccc(C)c(C)c3)c2C2CCN(C(=O)OC(C)(C)C)CC2)CC1", "survival": "99% (inactive)"}, {"smiles": "O=C(O)CC1=C(c2cccs2)CCC1=O", "survival": "105% (inactive)"}, {"smiles": "COc1cccc(/C=N/NC(=O)c2cccc(C)c2)c1O", "survival": "1% (active)"}, {"smiles": "Cc1cc(C)cc(-n2c(SCC(=O)N3CCC(C)CC3)nc3c([nH]c4ccccc43)c2=O)c1", "survival": "-1% (active)"}, {"smiles": "CCOC(=O)N1CCc2c(sc3c2c(=O)n(-c2ccc(Cl)cc2)c(=O)n3Cc2cccc(OC)c2)C1", "survival": "120% (inactive)"}, {"smiles": "Cc1ccc(N2CC(NC(=O)c3ccc(S(=O)(=O)N4CCOCC4)cc3)CC2=O)cc1", "note": "(configuration not stated)", "survival": "47% (inactive)"}, {"smiles": "Cc1cccc(-n2ncc3c(Nc4c(C)cc(C)cc4C)ncnc32)c1", "survival": "83% (inactive)"}, {"smiles": "CCN(C(=O)CCc1nc(-c2ccc(C)cc2)no1)c1cccc(C(F)(F)F)c1", "survival": "0% (active)"}, {"smiles": "COc1ccc(-c2noc(CSc3nnc(Cc4ccccc4)n3-c3cccc(C)c3)n2)cc1", "survival": "67% (inactive)"}, {"smiles": "CCC(=O)C1=C(c2cccc([N+](=O)[O-])c2)N(C(=O)CC)n2c(nnc2C2CCCCC2)S1", "survival": "63% (inactive)"}, {"smiles": "COc1ccccc1N1CCN(CC(=O)N2CCCC2)CC1", "survival": "94% (inactive)"}, {"smiles": "CCN1CCN(c2c(S(=O)(=O)c3ccccc3)cnc3ccc(Cl)cc23)CC1", "survival": "119% (inactive)"}, {"smiles": "CCC1CCc2c(sc(NC(=O)C3c4ccccc4Oc4ccccc43)c2C(=O)OC)C1", "note": "(configuration not stated)", "survival": "80% (inactive)"}, {"smiles": "COc1cccc(CC(=O)NCc2ccc3c(c2)CCN3C(C)=O)c1", "survival": "71% (inactive)"}, {"smiles": "COc1ccccc1CNC(=O)COCc1cc(-c2ccc3c(c2)OCO3)on1", "survival": "19% (inactive)"}, {"smiles": "CCc1ccc(-c2nc(CS(=O)CC(=O)NCc3ccc(F)cc3)c(C)o2)cc1", "note": "(configuration not stated)", "survival": "73% (inactive)"}, {"smiles": "COc1ccc(NC(=O)CCNS(=O)(=O)c2cccc3nonc23)c(OC)c1", "survival": "67% (inactive)"}, {"smiles": "Cc1nn2c(C)c(C(=O)N3CCN(c4ccc(Cl)cc4)CC3)cnc2c1-c1ccc(F)cc1", "survival": "72% (inactive)"}, {"smiles": "COC(=O)c1ccc([C@H]2Nc3ccc(S(=O)(=O)Nc4ccc(F)cc4)cc3[C@H]3C=CC[C@H]32)cc1", "survival": "69% (inactive)"}, {"smiles": "CCC(C)c1ccc(OCC(=O)Nc2cccc(-c3nc4ncccc4o3)c2)cc1", "note": "(configuration not stated)", "survival": "6% (active)"}, {"smiles": "Cc1ccc(-c2cc(C(=O)Oc3ccccc3Cl)no2)cc1C", "survival": "-6% (active)"}, {"smiles": "COc1ccc(CNC(=O)Cn2nc3c(cc2=O)CCCC3)cc1", "survival": "64% (inactive)"}, {"smiles": "CCOCCCn1c(SCC(=O)NCc2ccccc2)nc2c(sc3ccccc32)c1=O", "survival": "-6% (active)"}, {"smiles": "Cc1ccc(NC(=O)N2CC3CCCN3c3ccccc32)cc1Cl", "note": "(configuration not stated)", "survival": "83% (inactive)"}, {"smiles": "O=S(=O)(Nc1ccc(Br)cc1F)c1ccc2nc(-c3ccccc3)[nH]c2c1", "survival": "71% (inactive)"}, {"smiles": "CCOc1ccc(CCNC(c2cccc(Cl)c2)c2nnc(-c3ccccc3)o2)cc1OCC", "note": "(configuration not stated)", "survival": "89% (inactive)"}, {"smiles": "Cc1cccc(-c2noc(-c3ccc(N4CCCC4)c([N+](=O)[O-])c3)n2)c1", "survival": "81% (inactive)"}]}]}
